# In PubChem BioAssay (NCATS):
# Values joined by “and” are separate entries in the source; they are usually repeats but may differ in a detail not shown here. Equal entries are not always repeated. Results filed as inconclusive are left out. Where a call stands in place of a potency, no number is given. Active and inactive are the calls of the source. Unless noted, calls come from the whole dose curve. Square brackets hold non-standard residues; d marks the D form. Peptide text beside a SMILES is read from it. * marks the point of attachment. Nva = CCC[C@H](N)C(=O)O; Cbz = O=C(OCc1ccccc1)*
# Key:
# [1] = qHTS profiling of the MIPE4 collection as inhibitors of Plasmodium falciparum (3D7) proliferation (AID 743344; call rule not given here); details: P. falciparum 3D7 in erythrocytes, SYBR Green DNA fluorescence, 72 h; at 28.5 µM unless noted
# Summary of the method: (§1)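 Parasite DNA was quantified by SYBR Green I fluorescence (ex 485, em 535 nm) after overnight lysis in saponin/Triton buffer at room temperature. Cultures at 0.3% parasitemia and 2.5% hematocrit were first exposed to compound for 72 h at 37 C; signals were normalised to artemisinin (0.29 uM) and vehicle wells.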
# [2] = qHTS profiling of the MIPE4 collection as inhibitors of Plasmodium falciparum (DD2) proliferation (AID 743345; call rule not given here); details: P. falciparum Dd2 in erythrocytes, SYBR Green DNA, 72 h; at 28.5 µM unless noted
# Summary of the method: as §1
# [3] = qHTS profiling of the MIPE4 collection as inhibitors of Plasmodium falciparum (DD2) proliferation (Rep 2) (AID 743346; call rule not given here); details: P. falciparum Dd2 in erythrocytes, SYBR Green DNA, 72 h; at 28.5 µM unless noted
# Summary of the method: as §1
# [4] = qHTS for Inhibitors of the Functional Ribonucleoprotein Complex (vRNP) of Lassa (LASV) Arenavirus: LASV Primary Screen - GLuc reporter signal (AID 1347082; calls by dose curve; tested in HEK293 reporter line; note: nearly all actives have a fitted effect of over 60% in size; note: potency is the fitted concentration of half-maximal effect)
# [5] = qHTS for Inhibitors of the Functional Ribonucleoprotein Complex (vRNP) of Lassa (LASV) Arenavirus: Viability assay - alamar blue signal for LASV Primary Screen (AID 1347083; calls by dose curve; tested in HEK293 reporter line; note: nearly all actives have a fitted effect of over 80% in size; note: potency is the fitted concentration of half-maximal effect)
# [6] = qHTS for Inhibitors of the Functional Ribonucleoprotein Complex (vRNP) of Lymphocytic Choriomeningitis Arenaviruses (LCMV): Viability assay - alamar blue signal for LCMV Primary Screen (AID 1347085; calls by dose curve; tested in HEK293 reporter line; note: nearly all actives have a fitted effect of over 80% in size; note: potency is the fitted concentration of half-maximal effect)
# [7] = biological target: Nucleoprotein (Lymphocytic choriomeningitis virus (strain Armstrong)) (UniProt P09992); assay: qHTS for Inhibitors of the Functional Ribonucleoprotein Complex (vRNP) of Lymphocytic Choriomeningitis Arenaviruses (LCMV): LCMV Primary Screen - GLuc reporter signal (AID 1347086); note: nearly all actives have a fitted effect of over 70% in size
# [8] = Confirmatory qHTS to identify inhibitors of SARS-CoV-2 cell entry (AID 1645844); note: potency is the fitted concentration of half-maximal effect; nearly all actives have a fitted effect of over 45% in size
# Summary of the method: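 HEK293-ACE2, overnight seeding; cpd 1 h, 37C/5% CO2; + SARS-CoV-2-S MLV PP (Wuhan-Hu-1, ΔC19); 48 h; Bright-Glo luminescence. Data normalised to S PP and bald PP wells.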
# [9] = Cytotoxicity counterscreen for inhibitors of SARS-CoV-2 cell entry (AID 1645845); note: nearly all actives have a fitted effect of over 50% in size
# Summary of the method: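 Counterscreen run in the same HEK293-ACE2 line as the pseudotyped-particle entry assay, without particles. Viability after 48 h at 37 C was read as ATP luminescence, scaled between cell-containing and cell-free wells.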
# [10] = Primary qHTS to identify inhibitors of SARS-CoV-2 cell entry (AID 1645846); details: activity change, negative = inhibition: at 57.1 µM (top of the series) unless noted; note: nearly all actives have a fitted effect of over 45% in size; note: potency is the fitted concentration of half-maximal effect
# Summary of the method: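 Luminescence readout (Bright-Glo luciferase) 48 h after pseudoparticle addition. HEK293-ACE2 cells, 1500/well; compound pre-incubation 1 h; Normalized to spike PP and bald PP.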
# [11] = VSVG counterscreen qHTS to identify inhibitors of SARS-CoV-2 cell entry (AID 1645847); note: potency is the fitted concentration of half-maximal effect; nearly all actives have a fitted effect of over 65% in size
# Summary of the method: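 HEK293-ACE2 cells (Expi293F stably expressing human ACE2) were pretreated with compound for 1 h at 37 °C, then infected with MLV-based VSV-G pseudotyped particles for 48 h. Luciferase luminescence was normalized to VSV-G PP and bald PP wells.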
# [12] = Confirmatory qHTS for VERO E6 Cytotoxicity Assay: Counterscreen for SARS-CoV-2 CPE Assay (AID 1508605); note: potency is the fitted concentration of half-maximal effect; nearly all actives have a fitted effect of over 60% in size
# [13] = Primary qHTS for Huh7 cytotoxicity: counterscreen for inhibitors of MERS-S pseudotyped particle cell entry (AID 1479147); details: outcome: dose series up to 57.1 µM unless noted
# [14] = Primary qHTS for inhibitors of MERS-S pseudo-typed particle cell entry (AID 1479149); note: nearly all actives have a fitted effect of over 60% in size
# [15] = Primary qHTS for Vero E6 cytotoxicity: counterscreen for inhibitors of SARS-S pseudo-typed particle cell entry (AID 1479150); details: outcome: dose series up to 57.1 µM unless noted
# [16] = biological target: Alpha-galactosidase (Coffea arabica) (UniProt Q42656); assay: Counterscreen for Glucocerebrosidase Inhibitors: qHTS Assay for Coffee Bean alpha-Galactosidase at pH 4.5 (AID 957; active = well fitted curve in the direction sought with a large enough effect; an effect the other way counts as inactive or inconclusive)
# Summary of the method: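 Quantitative HTS of compounds (0.7 nM to 77 uM) against coffee bean alpha-galactosidase at pH 4.5, measuring 4-methylumbelliferone fluorescence released from 80 uM substrate.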
# [17] = biological target: Alpha-galactosidase (Coffea arabica) (UniProt Q42656); assay: Counterscreen for Glucocerebrosidase Inhibitors: qHTS Assay for Coffee Bean alpha-Galactosidase at pH 5.9 (AID 998; active = well fitted curve in the direction sought with a large enough effect; an effect the other way counts as inactive or inconclusive)
# Summary of the method: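 Enzyme 2 nM + cpd (0.7 nM–77 uM titration) + 4-MU-alpha-Gal 80 uM, pH 5.9 citrate/Tween-20, RT 20 min, NaOH/glycine stop pH 10, fluor 365/440. Normalized to no-enzyme and full-activity controls; Hill-fit AC50.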
# [18] = Inducers of the Endoplasmic Reticulum Stress Response (ERSR) in human glioma: Validation (AID 504836; active = well fitted curve in the direction sought with a large enough effect; an effect the other way counts as inactive or inconclusive)
# Summary of the method: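 Stably transfected U87-MG glioma cells carrying a GRP78-based luciferase sensor; 16 h compound incubation. Luminescence end-point read 10 min after Bright-Glo addition at room temperature.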
# [19] = biological target: Cytochrome P450 3A4 (Homo sapiens) (UniProt P08684); assay: qHTS Assay for Inhibitors and Substrates of Cytochrome P450 3A4 (AID 884; active = well fitted curve in the direction sought with a large enough effect; an effect the other way counts as inactive or inconclusive; note: potency is the fitted concentration of half-maximal effect; nearly all actives have a fitted effect of over 50% in size)
# Summary of the method: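 Luminescent readout of luciferin produced by CYP3A4 (20 nM) dealkylation of Luciferin-PPXE, 25 uM (its KM). NADPH-driven reaction ran 60 min at RT after 10 min compound preincubation; data scaled to 57 uM ketoconazole as 100% inhibition.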
# [20] = biological target: Cytochrome P450 3A4 (Homo sapiens) (UniProt P08684); assay: qHTS Assay for Activators of Cytochrome P450 3A4 (AID 885; active = well fitted curve in the direction sought with a large enough effect; an effect the other way counts as inactive or inconclusive; note: nearly all actives have a fitted effect of over 65% in size)
# Summary of the method: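 CYP3A4 activity: Luciferin-PPXE O-dealkylation, 25uM substrate, 200mM KPO4, RT throughout. Read-out is luciferase luminescence; higher values reflect activation.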
# [21] = biological target: Cytochrome P450 2C19 (Homo sapiens) (UniProt P33261); assay: qHTS Assay for Inhibitors and Substrates of Cytochrome P450 2C19 (AID 899; active = well fitted curve in the direction sought with a large enough effect; an effect the other way counts as inactive or inconclusive; note: potency is the fitted concentration of half-maximal effect; nearly all actives have a fitted effect of over 60% in size)
# Summary of the method: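 Luminescent read-out of luciferin formed from Luciferin-H EGE (10uM, equal to KM). Enzyme 5nM in 50mM KPO4; compound added, 10 min at 37C, then NADPH regenerating system for 60 min at 37C. Full inhibition defined by 57uM ketoconazole.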
# [22] = Validation screen for inhibitors of Lassa infection (AID 463096)
# Chain of Nucleoprotein (Lymphocytic choriomeningitis virus (strain Armstrong)) (P09992 whole entry, looked up): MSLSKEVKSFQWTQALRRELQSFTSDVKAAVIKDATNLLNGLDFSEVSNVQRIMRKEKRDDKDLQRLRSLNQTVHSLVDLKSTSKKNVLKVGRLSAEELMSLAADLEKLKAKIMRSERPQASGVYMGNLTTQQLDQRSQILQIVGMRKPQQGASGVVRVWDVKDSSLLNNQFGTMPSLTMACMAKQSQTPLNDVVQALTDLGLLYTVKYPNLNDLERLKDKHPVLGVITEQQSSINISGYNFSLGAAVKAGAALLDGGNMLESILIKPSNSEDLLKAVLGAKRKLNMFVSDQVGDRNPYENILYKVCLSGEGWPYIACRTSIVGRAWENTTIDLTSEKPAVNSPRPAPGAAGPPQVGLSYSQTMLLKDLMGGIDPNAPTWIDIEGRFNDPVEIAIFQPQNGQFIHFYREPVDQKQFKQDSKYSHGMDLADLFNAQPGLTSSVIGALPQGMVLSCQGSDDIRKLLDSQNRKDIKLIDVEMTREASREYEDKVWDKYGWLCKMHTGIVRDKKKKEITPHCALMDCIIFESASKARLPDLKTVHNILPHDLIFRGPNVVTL
# Chain of Alpha-galactosidase (Coffea arabica) (Q42656 whole entry, looked up): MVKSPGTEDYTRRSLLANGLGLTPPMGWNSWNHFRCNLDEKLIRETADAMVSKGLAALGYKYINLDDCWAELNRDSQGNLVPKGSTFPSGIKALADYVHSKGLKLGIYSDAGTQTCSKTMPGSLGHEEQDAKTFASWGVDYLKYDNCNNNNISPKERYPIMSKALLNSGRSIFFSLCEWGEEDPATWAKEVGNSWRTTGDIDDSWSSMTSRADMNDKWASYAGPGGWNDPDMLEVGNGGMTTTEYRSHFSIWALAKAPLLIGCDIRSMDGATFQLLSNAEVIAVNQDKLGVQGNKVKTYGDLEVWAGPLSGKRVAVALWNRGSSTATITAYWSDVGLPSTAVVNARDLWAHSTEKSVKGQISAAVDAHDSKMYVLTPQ
# Chain of Cytochrome P450 2C19 (Homo sapiens) (P33261 whole entry, looked up): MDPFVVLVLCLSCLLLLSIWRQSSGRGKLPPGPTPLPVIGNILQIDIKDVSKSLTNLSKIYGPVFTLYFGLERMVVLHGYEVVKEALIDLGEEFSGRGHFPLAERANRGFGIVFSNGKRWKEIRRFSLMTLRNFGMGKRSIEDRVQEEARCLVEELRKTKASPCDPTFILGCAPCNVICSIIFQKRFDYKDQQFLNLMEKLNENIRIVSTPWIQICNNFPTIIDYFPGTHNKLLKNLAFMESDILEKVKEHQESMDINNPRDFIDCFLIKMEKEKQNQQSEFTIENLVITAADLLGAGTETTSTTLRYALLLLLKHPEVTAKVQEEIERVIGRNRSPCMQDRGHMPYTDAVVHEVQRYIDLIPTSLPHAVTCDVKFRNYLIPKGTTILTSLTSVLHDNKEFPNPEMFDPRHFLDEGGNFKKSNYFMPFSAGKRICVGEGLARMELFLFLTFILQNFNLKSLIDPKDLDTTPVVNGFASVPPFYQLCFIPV
# Chain of Cytochrome P450 3A4 (Homo sapiens) (P08684 whole entry, looked up): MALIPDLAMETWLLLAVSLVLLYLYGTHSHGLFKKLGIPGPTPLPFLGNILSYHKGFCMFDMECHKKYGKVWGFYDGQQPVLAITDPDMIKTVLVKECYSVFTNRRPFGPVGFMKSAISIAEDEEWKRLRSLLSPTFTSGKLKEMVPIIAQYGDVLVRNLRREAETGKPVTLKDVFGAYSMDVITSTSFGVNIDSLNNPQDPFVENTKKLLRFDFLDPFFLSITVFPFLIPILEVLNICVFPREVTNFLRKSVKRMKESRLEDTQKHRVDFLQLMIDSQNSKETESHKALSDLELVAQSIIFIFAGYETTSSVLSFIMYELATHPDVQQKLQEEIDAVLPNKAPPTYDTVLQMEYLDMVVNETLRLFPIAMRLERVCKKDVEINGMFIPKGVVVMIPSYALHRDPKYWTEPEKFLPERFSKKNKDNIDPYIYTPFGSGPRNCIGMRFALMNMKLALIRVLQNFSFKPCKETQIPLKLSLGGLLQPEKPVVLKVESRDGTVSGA
smiles,measurement,setting,value
C[C@H](CCC(=O)O)[C@H]1CC[C@H]2[C@@H]3[C@H](O)C[C@@H]4C[C@H](O)CC[C@]4(C)[C@@H]3CC[C@]12C,"parasite growth, % of DMSO control",[1],59.3%
same,"parasite growth remaining, % of DMSO control (lower = more inhibition)",[2],92.9%
same,"parasite growth, % of control (lower = inhibition)",[3],67.3%
same,Potency,[4],inactive
same,Potency,[5],inactive
same,Potency,[6],inactive
same,Potency,[7],inactive
CCCCOc1c(C(=O)c2c(F)cc(C)cc2F)cnc2n[nH]cc12,Potency,[4],5.44 µM (active)
same,Potency,[5],2.17 µM (active)
same,Potency,[6],7.69 µM (active)
same,Potency,[8],1.52 µM (active)
same,Potency,[9],inactive
same,Potency,[10],1.12 µM (active)
same,Potency,[11],1.52 µM (active)
CCC[C@@H](C=O)NC(=O)[C@H](CC(C)C)NC(=O)[C@H](CC(C)C)NC(=O)OCc1ccccc1 (Cbz-Leu-Leu-[Nva]-aldehyde),Potency,[4],3.43 µM (active)
same,Potency,[5],5.44 µM (active)
same,Potency,[6],12.2 µM (active)
same,Potency,[12],714 nM (active)
same,Potency,[10],0.891 µM (active)
CS(=O)(=O)c1ccc(C2=C(c3ccccc3)C(=O)OC2)cc1,Potency,[4],inactive
same,Potency,[5],inactive
same,Potency,[6],27.3 µM (active)
same,outcome,[13],inactive
same,Potency,[14],inactive
same,outcome,[15],inactive
same,Potency,[9],inactive
same,"activity change, negative = inhibition",[10],-28.2% and -25.4%
Cc1cccc2c1CC[C@H](CN1CCC(c3c(Cl)cccc3Cl)CC1)C[C@@H]2O,"parasite growth remaining, % of DMSO control (lower = more inhibition)",[2],25.2%
same,Potency,[4],inactive
same,Potency,[5],inactive
same,Potency,[6],inactive
same,Potency,[7],inactive
CCCn1c(=O)c2[nH]c(-c3ccc(OCC(=O)NCCN)cc3)nc2n(CCC)c1=O,outcome,[16],inactive
same,outcome,[17],inactive
same,Potency,[4],inactive
same,Potency,[5],inactive
same,Potency,[6],inactive
same,Potency,[7],inactive
COc1cc(C[C@@H](CO)[C@H](CO)Cc2ccc(O)c(OC)c2)ccc1O,Potency,[4],inactive
same,Potency,[5],1.72 µM (active)
same,Potency,[6],2.73 µM (active)
same,Potency,[9],inactive
same,Potency,[10],inactive
c1ccc(C(NCCNC(c2ccccc2)c2ccccc2)c2ccccc2)cc1,outcome,[18],inactive
same,Potency,[4],inactive
same,Potency,[5],inactive
same,Potency,[6],inactive
CC(C)n1nc(-c2ccc3oc(N)nc3c2)c2c(N)ncnc21,Potency,[4],0.0024 µM (active)
same,Potency,[5],0.0019 µM (active)
same,Potency,[6],0.0031 µM (active)
same,"activity change, negative = inhibition",[10],-61%
CN(C)CCCc1cc(C(=O)Nc2ccc(-c3ccncc3)cc2)ccc1O,outcome,[18],inactive
same,Potency,[4],inactive
same,Potency,[5],inactive
same,Potency,[6],inactive
CC(C)Cc1ccc([C@H](C)C(=O)O)cc1,outcome,[16],inactive
same,outcome,[17],inactive
same,Potency,[4],inactive
same,Potency,[5],inactive
same,Potency,[6],inactive
same,Potency,[7],inactive
C=CCNc1ncnc2ccc(Br)cc12,outcome,[18],inactive
same,Potency,[4],inactive
same,Potency,[5],inactive
same,Potency,[6],inactive
CC[C@@]1(O)C[C@H](O[C@H]2C[C@H](N(C)C)[C@H](O[C@H]3C[C@H](O)[C@H](O[C@H]4CCC(=O)[C@H](C)O4)[C@H](C)O3)[C@H](C)O2)c2c(cc3c(c2O)C(=O)c2c(O)cccc2C3=O)[C@@H]1C(=O)OC,Potency,[4],inactive
same,Potency,[5],0.344 µM (active)
same,Potency,[6],0.344 µM (active)
same,outcome,[13],inactive
same,Potency,[14],inactive
same,outcome,[15],inactive
same,Potency,[11],3.04 µM (active)
Nc1nc(OCc2ccccc2)c2[nH]cnc2n1,Potency,[19],7.94 µM (active)
same,Potency,[20],inactive
same,Potency,[21],6.31 µM (active)
same,outcome,[16],inactive
same,outcome,[17],inactive
same,Potency,[22],inactive
same,outcome,[18],inactive
same,"parasite growth, % of DMSO control",[1],83.5%
same,"parasite growth remaining, % of DMSO control (lower = more inhibition)",[2],103%
same,"parasite growth, % of control (lower = inhibition)",[3],72.1%
same,Potency,[4],inactive
same,Potency,[5],inactive
same,Potency,[6],17.2 µM (active)
same,Potency,[9],inactive
same,Potency,[10],inactive
CN(N=O)C(=O)N[C@H]1C(O)OC(CO)[C@@H](O)[C@H]1O (some centres undefined),Potency,[21],7.94 µM (active)
same,Potency,[4],inactive
same,Potency,[5],inactive
same,Potency,[6],inactive
same,Potency,[7],inactive
C[C@H](CCC(=O)O)[C@H]1CCC2C3CC[C@@H]4C[C@H](O)CC[C@]4(C)C3CC[C@@]21C (some centres undefined),"parasite growth, % of DMSO control",[1],97.3%
same,"parasite growth, % of control (lower = inhibition)",[3],65%
same,Potency,[4],inactive
same,Potency,[5],inactive
same,Potency,[6],inactive
same,Potency,[7],inactive
COc1cc(CNC(=O)CCCCC=CC(C)C)ccc1O,"parasite growth, % of DMSO control",[1],92.4%
same,"parasite growth remaining, % of DMSO control (lower = more inhibition)",[2],103%
same,"parasite growth, % of control (lower = inhibition)",[3],129%
same,Potency,[4],inactive
same,Potency,[5],inactive
same,Potency,[6],inactive
same,Potency,[7],inactive
N#Cc1cc(NC(=O)Nc2nnc(-c3ccncc3)s2)ccc1-c1cn[nH]c1,Potency,[4],inactive
same,Potency,[5],inactive
same,Potency,[6],6.85 µM (active)
same,Potency,[10],inactive
CN(C)S(=O)(=O)c1ccc2c(c1)C(=Cc1cc3c([nH]1)CCCC3)C(=O)N2,Potency,[4],inactive
same,Potency,[5],10.9 µM (active)
same,Potency,[6],2.73 µM (active)
same,Potency,[9],inactive
COc1ccc(CCN(C)CCc2ccc(OC)c(OC)c2)cc1OC,outcome,[16],inactive
same,Potency,[4],inactive
same,Potency,[5],inactive
same,Potency,[6],inactive
same,Potency,[7],inactive
NC(=O)c1noc([C@H](CCCC2CCCCC2)CC(=O)NO)n1,Potency,[4],inactive
same,Potency,[5],inactive
same,Potency,[6],inactive
same,Potency,[9],inactive
same,"activity change, negative = inhibition",[10],-13.6%
CCN(CC)CCCCCCCCOC(=O)c1cc(OC)c(OC)c(OC)c1,outcome,[16],inactive
same,outcome,[17],inactive
same,outcome,[18],inactive
same,Potency,[4],inactive
same,Potency,[5],inactive
same,Potency,[6],inactive
NC[C@H]1O[C@H](O[C@@H]2[C@@H](O)[C@@H](O[C@H]3O[C@H](CO)[C@@H](O)[C@H](N)[C@@H]3O)[C@H](N)C[C@@H]2N)[C@H](O)[C@@H](O)[C@H]1O,Potency,[4],inactive
same,Potency,[5],inactive
same,Potency,[6],inactive
same,Potency,[9],inactive
same,"activity change, negative = inhibition",[10],-26.9%
